Reference: PubChem BioAssay (Tox21)
“And” between values parts separate entries of the source, which are not always exact repeats. Identical values can stand only once. Inconclusive results are not listed. Some structures have more than one record in an assay (separate samples or runs), and their calls can disagree. The source made the active and inactive calls. Unless noted, calls come from the whole dose curve; as a rule, active = well fitted curve in the direction sought with a large enough effect in the repeat runs; inconclusive = weak or mixed curves; inactive = no such curve, though single readings can be large; an effect the other way counts as inactive or inconclusive.

Legend:
[1] = qHTS assay to identify small molecule antagonists of the estrogen related receptor (ERR) signaling pathway from Tox21 library (AID 1224848); note: nearly all actives have a fitted effect of over 50% in size; note: potency is the fitted concentration of half-maximal effect
How it was run: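 Screening used an ERR reporter line supplied by NTP, exposed for 18 h at 37 C to library compounds delivered in DMSO. Signal was luciferase luminescence developed with ONE-Glo at room temperature for 30 min.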

[2] = qHTS assay to identify small molecule agonists of the estrogen related receptor (ERR) signaling pathway from Tox21 library (AID 1224849; calls by dose curve; note: nearly all actives have a fitted effect of over 15% in size); conditions: ERR reporter cell line, ONE-Glo luciferase, 18 h
How it was run: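 ERR cells, 6 h pre-incubation 37 C/5% CO2; cpd in DMSO pinned; 18 h 37 C; ONE-Glo added, 30 min RT; luminescence read. Agonist mode, qHTS.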

[3] = qHTS RealTime-Glo MT Cell Viability Assay in HepG2 cells - 40 hour (AID 1224870); note: nearly all actives have a fitted effect of over 50% in size
How it was run: (§1)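 HepG2 cells mixed with RealTime-Glo MT reagents (NanoLuc plus cell-permeant prosubstrate) were seeded at 600 cells/well, incubated 5 h at 37 C/5% CO2, then pinned with compounds in DMSO; nonlytic luminescence tracked viability during 40 h treatment.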

[4] = A CellTox Green Cytotoxicity Assay to monitor cytotoxicity in HEK293 cells - 40 hour (AID 1224871); note: nearly all actives have a fitted effect of over 45% in size; note: potency is the fitted concentration of half-maximal effect
How it was run: (§2)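 Nonlytic real-time cytotoxicity: HEK293 + CellTox Green reagent plated, 5 h preincubation, pintool compound addition (23 nL in DMSO), 37 C for 40 h, fluorescence measured at successive time points.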

[5] = qHTS RealTime-Glo MT Cell Viability Assay in HEK293 cells - 16 hour (AID 1224872); note: nearly all actives have a fitted effect of over 50% in size; note: potency is the fitted concentration of half-maximal effect
How it was run: (§3)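 Cells + reagent dispensed (600 cells/well, HEK293) → 5 h at 37 C/5% CO2 → 23 nL compound in DMSO pinned → 40 h at 37 C → luminescence read at 0, 8, 16, 24, 32, 40 h.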

[6] = qHTS RealTime-Glo MT Cell Viability Assay in HepG2 cells - 8 hour (AID 1224873); note: nearly all actives have a fitted effect of over 55% in size
How it was run: as §1

[7] = qHTS RealTime-Glo MT Cell Viability Assay in HEK293 cells - 40 hour (AID 1224874); conditions: RealTime-Glo luminescence; max response: stronger effect = lower value; note: nearly all actives have a fitted effect of over 50% in size; note: potency is the fitted concentration of half-maximal effect
How it was run: (§4)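 Cells were seeded together with NanoLuc luciferase and a prosubstrate that viable cells reduce to a luciferase substrate. After a 5 h incubation at 37 C/5% CO2, compounds were added and luminescence was measured repeatedly during 40 h of treatment.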

[8] = A CellTox Green Cytotoxicity Assay to monitor cytotoxicity in HEK293 cells - 24 hour (AID 1224875); note: nearly all actives have a fitted effect of over 45% in size
How it was run: as §2

[9] = A CellTox Green Cytotoxicity Assay to monitor cytotoxicity in HepG2 cells - 16 hour (AID 1224876); note: nearly all actives have a fitted effect of over 45% in size
How it was run: (§5)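 Read-out is fluorescence of a cyanine dye excluded from live cells that stains DNA of dead HepG2 cells, with signal proportional to cytotoxicity. Plates were read at 0, 8, 16, 24, 32 and 40 h after compound addition.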

[10] = qHTS RealTime-Glo MT Cell Viability Assay in HepG2 cells - 32 hour (AID 1224877); note: nearly all actives have a fitted effect of over 55% in size
How it was run: (§6)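 Real-time, nonlytic viability: 600 HepG2 cells/well mixed with NanoLuc enzyme plus prosubstrate; 5 h settle, compound (DMSO) added by pintool; luminescence monitored over 40 h at 37 C.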

[11] = A CellTox Green Cytotoxicity Assay to monitor cytotoxicity in HepG2 cells - 24 hour (AID 1224878); note: nearly all actives have a fitted effect of over 45% in size; note: potency is the fitted concentration of half-maximal effect
How it was run: as §5

[12] = qHTS RealTime-Glo MT Cell Viability Assay in HEK293 cells - 0 hour (AID 1224880); note: nearly all actives have a fitted effect of over 45% in size; note: potency is the fitted concentration of half-maximal effect
How it was run: as §4

[13] = A CellTox Green Cytotoxicity Assay to monitor cytotoxicity in HepG2 cells - 0 hour (AID 1224882); note: nearly all actives have a fitted effect of over 35% in size
How it was run: as §5

[14] = A CellTox Green Cytotoxicity Assay to monitor cytotoxicity in HepG2 cells - 32 hour (AID 1224883); note: nearly all actives have a fitted effect of over 50% in size; note: potency is the fitted concentration of half-maximal effect
How it was run: as §5

[15] = A CellTox Green Cytotoxicity Assay to monitor cytotoxicity in HEK293 cells - 8 hour (AID 1224884); note: nearly all actives have a fitted effect of over 35% in size
How it was run: as §2

[16] = qHTS RealTime-Glo MT Cell Viability Assay in HEK293 cells - 32 hour (AID 1224868); note: nearly all actives have a fitted effect of over 50% in size; note: potency is the fitted concentration of half-maximal effect
How it was run: as §3

[17] = A CellTox Green Cytotoxicity Assay to monitor cytotoxicity in HEK293 cells - 0 hour (AID 1224869); note: nearly all actives have a fitted effect of over 50% in size
How it was run: as §2

[18] = A CellTox Green Cytotoxicity Assay to monitor cytotoxicity in HEK293 cells - 32 hour (AID 1224881); note: nearly all actives have a fitted effect of over 40% in size; note: potency is the fitted concentration of half-maximal effect
How it was run: as §2

[19] = A CellTox Green Cytotoxicity Assay to monitor cytotoxicity in HepG2 cells - 40 hour (AID 1224879); note: nearly all actives have a fitted effect of over 40% in size; note: potency is the fitted concentration of half-maximal effect
How it was run: as §5

[20] = qHTS RealTime-Glo MT Cell Viability Assay in HepG2 cells - 24 hour (AID 1224867); note: nearly all actives have a fitted effect of over 50% in size
How it was run: as §6
% is set by controls: 0 for no effect and ±100 for the full control effect.

OCCOCCOCCO
inactive: Potency [1] | activity change, positive = activation ([2]; at 92.4 µM (top of the series)) -2.92% and 6.58% | outcome [3] | Potency [4] | Potency [5] | outcome [6] | max response [7] -0.565% and 3.8% | Potency [8] | Potency [9] | outcome [10] | Potency [11] | Potency [12] | outcome [13] | Potency [14] | outcome [15]

C[C@H]1C[C@@H]2[C@H]([C@@H](O)C[C@@]3(C)[C@H]2CC[C@]3(O)C(=O)CO)[C@@]2(C)C=CC(=O)C=C12
active: Potency [12] 7.76 µM and 8.49 µM
inactive: Potency [1] | activity change, positive = activation ([2]; at 42.5 µM (top of the series)) -3.14% | activity change, positive = activation ([2]; at 92.4 µM (top of the series)) -13.3% | Potency [16] | outcome [17] | outcome [3] | Potency [4] | Potency [5] | outcome [6] | max response [7] -9.2% and -9.81% | Potency [8] | Potency [9] | outcome [10] | Potency [11] | Potency [18] | outcome [13] | Potency [14] | outcome [15]

O=C(CC(C(=O)OC1CCCCC1)S(=O)(=O)O)OC1CCCCC1 (stereo unspecified)
inactive: Potency [1] | activity change, positive = activation ([2]; at 92.4 µM (top of the series)) 3.03% and -2.61% | Potency [16] | outcome [3] | Potency [4] | Potency [5] | outcome [6] | max response [7] 7.94% and 16.6% | Potency [8] | Potency [9] | outcome [10] | Potency [11] | Potency [19] | Potency [12] | outcome [13] | Potency [14] | outcome [15]

OCC(CO)(CBr)CBr
inactive: Potency [1] | activity change, positive = activation ([2]; at 92.4 µM (top of the series)) 2.42% and 0.192% | outcome [20] | Potency [16] | outcome [3] | Potency [4] | Potency [5] | outcome [6] | max response [7] -5.13% and 3.96% | Potency [8] | Potency [9] | outcome [10] | Potency [11] | Potency [12] | outcome [13] | Potency [14] | outcome [15]

C=C(C)C(=O)O[C@H]1C[C@@H]2CC[C@@]1(C)C2(C)C
6.87 µM (active) and inactive: Potency [14]
10.9 µM (active) and inactive: Potency [18]
12.2 µM (active) and inactive: Potency [4]
inactive: activity change, positive = activation ([2]; at 92.4 µM (top of the series)) -82.3% and 8.09% | outcome [3] | outcome [6] | max response [7] 2.39% | Potency [8] | outcome [10] | Potency [12] | outcome [13] | outcome [15]
4.87 µM (active) and inactive: Potency [11]
15.4 µM (active) and inactive: Potency [16] | Potency [5]
active: Potency [7] 15.4 µM
4.83 µM (active) and inactive: Potency [1]

OC[C@H]1O[C@@](CO)(O[C@H]2O[C@H](CO)[C@@H](O)[C@H](O)[C@H]2O)[C@@H](O)[C@@H]1O
inactive: Potency [1] | activity change, positive = activation ([2]; at 92.4 µM (top of the series)) 6.61% and 1.2% | Potency [4] | Potency [8] | Potency [9] | Potency [11] | Potency [19] | Potency [18] | outcome [13] | Potency [14] | outcome [15]

CCC(O)OCCCOC (stereo unspecified)
inactive: Potency [1] | activity change, positive = activation ([2]; at 92.4 µM (top of the series)) 1.37% and 8.84% | Potency [16] | outcome [17] | outcome [3] | Potency [4] | Potency [5] | outcome [6] | max response [7] 1.35% and 16.2% | Potency [8] | Potency [9] | outcome [10] | Potency [11] | Potency [19] | Potency [12] | Potency [18] | outcome [13] | Potency [14] | outcome [15]

CN(C)CCOCCN(C)C
inactive and 49 µM (active): Potency [11] | Potency [19] | Potency [18] | Potency [14]
inactive: Potency [1] | activity change, positive = activation ([2]; at 92.4 µM (top of the series)) -5.24% and -0.172% | outcome [20] | outcome [17] | outcome [3] | Potency [5] | outcome [6] | max response [7] 0.168% and 5.1% | outcome [10] | Potency [12] | outcome [13] | outcome [15]
inactive and 43.6 µM (active): Potency [4]

CC(=O)CC(=O)Nc1ccccc1C
inactive: Potency [1] | activity change, positive = activation ([2]; at 92.4 µM (top of the series)) 1.06% and 1.9% | outcome [20] | Potency [16] | outcome [17] | outcome [3] | Potency [4] | Potency [5] | outcome [6] | max response [7] -0.0445% and -13.2% | Potency [8] | Potency [9] | outcome [10] | Potency [11] | Potency [19] | Potency [12] | Potency [18] | outcome [13] | Potency [14] | outcome [15]

Cc1cccnc1
inactive: Potency [1] | activity change, positive = activation ([2]; at 92.4 µM (top of the series)) 2.78% and 3.63% | outcome [17] | outcome [3] | Potency [4] | Potency [5] | outcome [6] | max response [7] -5.56% and 0.742% | Potency [8] | outcome [10] | Potency [11] | Potency [19] | Potency [12] | outcome [13] | Potency [14] | outcome [15]

COc1ccc(Nc2ccccc2)c(C)c1
inactive and 43.6 µM (active): Potency [4]
inactive: Potency [1] | activity change, positive = activation ([2]; at 92.4 µM (top of the series)) -0.657% | outcome [20] | Potency [16] | outcome [17] | outcome [3] | Potency [5] | outcome [6] | max response [7] 2.22% and -26.6% | Potency [8] | Potency [9] | outcome [10] | Potency [11] | Potency [19] | Potency [12] | outcome [13] | Potency [14] | outcome [15]

CCCCCCCCCCCCCCCO
inactive: Potency [1] | activity change, positive = activation ([2]; at 92.4 µM (top of the series)) -0.174% | outcome [20] | Potency [16] | outcome [17] | outcome [3] | Potency [4] | Potency [5] | outcome [6] | max response [7] 0.0156% | Potency [8] | outcome [10] | Potency [11] | Potency [19] | Potency [12] | Potency [18] | outcome [13] | Potency [14] | outcome [15]
